This excerpt belongs to a sample that is enriched for hits.
Tgondii IFNg – T. gondii growth inhibition with IFN-gamma, primary screen, cell-based; Toxoplasma gondii growth in IFN-gamma-treated host cells; stronger effect = lower value; activity change, negative = inhibition, % (concentration not given with the values); actives 3.8% (n = 69,000); in the data active means activity change below about -70%, passing the limit was not always enough;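 further: host cells are HeLa cells infected with Toxoplasma gondii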
Large screens that a line does not name were inactive; ! = repeats disagree.

COc1ccc(NC(=O)c2cc3cccnc3n(Cc3ccc(F)cc3)c2=O)cc1OC	none
O=C(Nc1ccccc1F)c1cc2cccnc2n(Cc2ccccc2)c1=O	none
O=C(Nc1ccc(F)c(Cl)c1)c1c(O)c2cccnc2n(Cc2ccccc2)c1=O	none
C[C@H]1CN2C[C@H](O)CC2CN1Cc1cccn1-c1cccnc1 (stereo not given in full)	none
COc1ccc(NC(C)=O)cc1NC(=O)c1cc2cccnc2n(Cc2ccccc2)c1=O	none
CC(=O)OC1CC[C@@]2(C)C(CCC3C2CC[C@]2(C)C(C4=CC(=O)OC4)C(OC(C)=O)CC32O)C1 (stereo not given in full)	Tgondii IFNg -80
O=C(Nc1cccc(Cl)c1)c1c(O)c2cccnc2n(Cc2ccccc2)c1=O	none
Cc1ccc(NC(=O)c2c(O)c3cccnc3n(Cc3ccccc3)c2=O)c(C)c1	none
NC(=O)C[S@@](=O)C(c1ccccc1)c1ccccc1	none
CC(=O)O[C@@]12CO[C@@H]1C[C@H](O)[C@@]1(C)C(=O)[C@H](O)C3=C(C)[C@@H](O)C[C@@](O)([C@@H](OC(=O)c4ccccc4)[C@H]21)C3(C)C	Tgondii IFNg -76!
Cc1ccccc1NC(=O)c1c(O)c2cccnc2n(Cc2ccccc2)c1=O	none
COc1ccc(NC(=O)c2c(O)c3cccnc3n(Cc3ccccc3)c2=O)cc1	none
C=CCC(=O)N1CCC2(CCN(C)C2)CC1	none
CCOC(C(=O)OCCCN1CCCCCC1)(c1ccccc1)c1ccccc1	Tgondii IFNg -80
CC[C@@]1(O)C(=O)OCc2c1cc1n(c2=O)Cc2cc3ccccc3nc2-1	Tgondii IFNg -88
Cc1ccc(NC(=O)c2cc3cccnc3n(Cc3ccc(F)cc3)c2=O)cc1	none
O=C(NCc1ccco1)c1cc2cccnc2n(Cc2ccc(Cl)cc2)c1=O	none
Cc1cc(C)c(NC(=O)c2cc3cccnc3n(Cc3ccc(F)cc3)c2=O)c(C)c1	Tgondii IFNg -78
Cc1noc(C)c1CN1CCO[C@@H]2[C@H]1CC[C@H]2Oc1ccccn1	none
CCOc1ccccc1NC(=O)c1cc2cccnc2n(Cc2ccc(Cl)cc2)c1=O	none
COc1ccc(NC(=O)c2c(O)c3cccnc3n(Cc3ccccc3)c2=O)cc1Cl	none
CN1CCN(C)C2(CCN(c3cccnc3)CC2)C1=O	none
O=C(NCc1ccccc1)c1c(O)c2cccnc2n(Cc2ccccc2)c1=O	Tgondii IFNg -116
O=C(NCc1ccccc1F)c1c(O)c2cccnc2n(Cc2ccccc2)c1=O	Tgondii IFNg -112
COCCN1CCOCC12CCN(c1cc(OC)ncn1)CC2	none
CC(CCc1ccccc1)NC(=O)c1cc2cccnc2n(Cc2ccccc2)c1=O (stereo not given)	none
CCN(CC)CCCC(C)NC(=O)c1cc2cccnc2n(Cc2ccccc2)c1=O (stereo not given)	none
Cc1noc(C)c1CN1CC[C@@H]2C[C@@H](C(=O)NC(C)C)O[C@@H]2C1	none
Cc1cc(Cl)ccc1OCC(=O)O	none
COc1ncccc1CN1CC[C@@H]2OCC[C@]2(C(=O)N(C)C)C1	none
CN1CCC2OCCCC2(COc2cccnc2)C1 (stereo not given)	none
O=C(c1cccs1)N1CC[C@@H]2OCCN(Cc3cccnc3)[C@@H]2C1	none
CC(C)N1C2CCN(c3ncc(F)cn3)CC2C[C@H]1CN(C)C (stereo not given in full)	none
CC(NC(=O)c1c(O)c2cccnc2n(Cc2ccccc2)c1=O)c1ccc(F)cc1 (stereo not given)	Tgondii IFNg -113
CCC(O)Cn1cc(C2=CCN(CC3CC3)CC2)cn1 (stereo not given)	none
Oc1ccc2c(c1)[C@@]13CCCC[C@@]1(O)[C@@H](C2)N(CC1CCC1)CC3	none
c1cc(CN2CCOCC3(CNCCO3)C2)ccn1 (stereo not given)	none
Oc1cc(Cl)ccc1Oc1ccc(Cl)cc1Cl	Tgondii IFNg -87
O=C(Nc1ccc(F)c(F)c1)c1c(O)c2cccnc2n(Cc2ccccc2)c1=O	none
O=C(NCc1cccs1)c1c(O)c2cccnc2n(Cc2ccccc2)c1=O	Tgondii IFNg -111
c1cncc(CN2CC3(CCNCC3)CC2COCC2CC2)c1 (stereo not given)	none
CC12CC[C@H]3[C@@H](CCC4(O)C[C@H](O)CCC34/C=N/NC(=O)Cc3ccccc3)C1(O)CCC2C1=CC(=O)OC1 (stereo not given in full)	none
CCC1(O)C(=O)OCc2c1cc1n(c2=O)Cc2cc3ccccc3nc2-1 (stereo not given)	Tgondii IFNg -106
CCc1ccccc1NC(=O)c1c(O)c2cccnc2n(Cc2ccccc2)c1=O	Tgondii IFNg -88
Cc1ccc(NC(=O)c2cc3cccnc3n(Cc3ccc(F)cc3)c2=O)c(C)c1	none
Cc1cc(CN2CC[C@H]3OCC[C@@H](C(=O)N(C)C)[C@@H]3C2)no1	none
Cc1noc(C)c1CN1CCO[C@H]2CN(CC(C)O)C[C@@H]21 (stereo not given in full)	none
Cc1csc(CN2C[C@H]3CN(C)CCO[C@@H]3C2)n1	none
CN1CCC2(CC1)CN(C(=O)CCc1cc(Cl)no1)CCN2C	none
CCc1ccc(NC(=O)c2c(O)c3cccnc3n(Cc3ccccc3)c2=O)cc1	none
NC(=O)c1ccccc1NC(=O)c1cc2cccnc2n(Cc2ccc(F)cc2)c1=O	none
COc1ccc(NC(=O)c2cc3cccnc3n(Cc3ccc(F)cc3)c2=O)c(OC)c1	none
O=C(O)COc1ccc(Cl)cc1Cl	none
O=C(Nc1ccccc1F)c1cc2cccnc2n(Cc2ccc(F)cc2)c1=O	none
Cc1ccc(F)cc1NC(=O)c1c(O)c2cccnc2n(Cc2ccccc2)c1=O	none
O=C(Nc1ccccc1)N1CC2CNC(C2)C1 (stereo not given)	none
CC(NC(=O)c1cc2cccnc2n(Cc2ccccc2)c1=O)c1ccccc1 (stereo not given)	Tgondii IFNg -91
CCN1CCOCC12CCN(c1nccc(C(F)(F)F)n1)CC2	none
O=C(c1cccc(F)c1)N1CC2(CCNCC2)C1	none
O=C(c1ccco1)N1CC2CC(C1)N(CCO)C2 (stereo not given)	none
Cn1cc(CN2CC[C@H]3[C@@H]2CCN3C(=O)Cc2ccccc2)cn1	none
O=C(Nc1ccc(F)cc1)c1c(O)c2cccnc2n(Cc2ccccc2)c1=O	none
Cc1ccc(F)c(NC(=O)c2c(O)c3cccnc3n(Cc3ccccc3)c2=O)c1	none
Cc1ccc(Cl)cc1NC(=O)c1cc2cccnc2n(Cc2ccccc2)c1=O	none
CC(=O)OCC(=O)[C@H]1CC[C@H]2[C@@H]3CC[C@H]4C[C@H](O)CC[C@]4(C)[C@H]3C(=O)C[C@]12C	none
O=C(NCc1c(F)cccc1F)c1cc2cccnc2n(Cc2ccccc2)c1=O	none
Cc1ccc(-n2cc(C3=CCN(CCn4cccn4)CC3)cn2)c(C)c1	none
COc1ccccc1NC(=O)c1cc2cccnc2n(Cc2ccc(F)cc2)c1=O	none
CCC1CN(Cc2cc(F)c(OC)c(Cl)c2)CCN1C(C)C (stereo not given)	none

Screening data as filed in PubChem BioAssay.
